# Measured values from PubChem BioAssay (NCI).
# About 79,000 compounds went through this panel and 15% of them were active in at least one assay; those are over-represented in the sample as a whole. Values without a mark were called inactive. Calls of active or inactive are those of the source. No stated cut-off is given here; in the data, active means growth inhibition above about 70%; inactive means the rest.
# How the values were obtained:
# [1] = NCI Yeast Anticancer Drug Screen. Data for the rad52 strain (AID 147);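 further: 0% = growth of vehicle-treated control cultures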; details: S. cerevisiae rad52 mutant growth inhibition, active compounds read high
# How it was run: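 The repair-mutant yeast strain was incubated with compounds, then growth was read and inhibition derived relative to vehicle.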
# [2] = NCI Yeast Anticancer Drug Screen. Data for the wt1 strain (AID 149);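 further: 0% = growth of vehicle-treated wt1 cultures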; details: S. cerevisiae wt1 strain (SPY 50644) growth inhibition, active compounds read high
# How it was run: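 wt1 yeast, compound-treated; % growth inhibition vs vehicle control.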
# [3] = NCI Yeast Anticancer Drug Screen. Data for the rad50EPP+ strain (AID 151);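 further: 0% = growth of vehicle-treated control cultures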; details: S. cerevisiae rad50 mutant strain, active compounds read high
# How it was run: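 Vehicle-normalised growth inhibition; rad50EPP+ yeast strain, altered in DNA damage repair, compound-treated.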
# [4] = NCI Yeast Anticancer Drug Screen. Data for the mgt1 strain (AID 153); details: S. cerevisiae mgt1 mutant growth inhibition, active compounds read high
# How it was run: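 Vehicle-normalized growth inhibition is determined in mgt1 yeast, a strain selected for a defined alteration in DNA repair or cell cycle control.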
# [5] = NCI Yeast Anticancer Drug Screen. Data for the rad50 strain (AID 155);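 further: 0% = growth of vehicle-only cultures of the same strain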; details: S. cerevisiae rad50 strain growth inhibition, active compounds read high
# How it was run: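 Genetically altered yeast (DNA repair pathway); compound treatment; growth inhibition vs vehicle ctrl.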
# [6] = NCI Yeast Anticancer Drug Screen. Data for the mec2-1 strain (AID 157); details: S. cerevisiae mec2-1 strain, active compounds read high
# How it was run: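 Mutant yeast (mec2-1) grown with compound; growth inhibition relative to vehicle control reported.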
# [7] = NCI Yeast Anticancer Drug Screen. Data for the sgs1 mgt1 strain (AID 161);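 further: 0% = growth of cultures given vehicle only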; details: S. cerevisiae sgs1 mgt1 strain, active compounds read high
# How it was run: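 Percent growth inhibition was derived by comparing compound-exposed mutant yeast with vehicle-exposed cultures. The strain carries alterations in DNA damage repair.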
# [8] = NCI Yeast Anticancer Drug Screen. Data for the CLN2oe strain (AID 163);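 further: 0% = growth of vehicle-only control cultures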; details: S. cerevisiae CLN2oe strain, active compounds read high
# How it was run: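 Compounds are applied to yeast harbouring a defined cell-cycle control change; reduced growth compared with vehicle-treated controls gives the value.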
# [9] = NCI Yeast Anticancer Drug Screen. Data for the cln2 rad14 strain (AID 165);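 further: 0% = growth equal to vehicle treated cultures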; details: S. cerevisiae cln2 rad14 strain, active compounds read high
# How it was run: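 Readout is yeast growth inhibition versus vehicle-treated controls, using a strain with cln2 and rad14 alterations exposed to compound.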
# [10] = NCI Yeast Anticancer Drug Screen. Data for the bub3 strain (AID 167); details: S. cerevisiae bub3 mutant strain, active compounds read high
# How it was run: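 Yeast carrying a defined mutation is treated with each compound, and growth is compared with that of vehicle-exposed cells to give inhibition.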
# [11] = NCI Yeast Anticancer Drug Screen. Data for the wt2 strain (AID 169);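 further: 0% = growth of vehicle-treated yeast cultures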; details: S. cerevisiae wt2 strain growth inhibition, active compounds read high
# How it was run: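 Against vehicle-treated controls, the growth of yeast exposed to each compound was compared, and the inhibition was recorded.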
# [12] = NCI Yeast Anticancer Drug Screen. Data for the mlh1 strain (AID 171);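 further: 0% = growth of vehicle-treated control cultures of the same strain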; details: S. cerevisiae mlh1 strain growth inhibition, active compounds read high
# How it was run: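 Measured: yeast growth. Reference: vehicle-treated controls. Organism: strain with a defined alteration affecting DNA damage repair or cell cycle control, treated with compound.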
# [13] = NCI Yeast Anticancer Drug Screen. Data for the sgs1 strain (AID 173);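 further: 0% = growth of vehicle-only control cultures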; details: S. cerevisiae sgs1 mutant, active compounds read high
# How it was run: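 Each compound was added to cultures of the altered yeast strain. Growth was recorded, and inhibition was derived by comparison with vehicle controls.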
# [14] = NCI Yeast Anticancer Drug Screen. Data for the mlh1 rad18 strain (AID 175); details: S. cerevisiae mlh1 rad18 strain growth inhibition, active compounds read high
# How it was run: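 Genetically defined yeast (DNA repair-deficient) exposed to compounds; growth inhibition determined relative to vehicle.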
# [15] = NCI Yeast Anticancer Drug Screen. Data for the rad18 strain (AID 177); details: S. cerevisiae rad18 mutant growth inhibition, active compounds read high
# How it was run: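 Vehicle-treated cultures served as the baseline for scoring compound-induced growth inhibition in DNA-repair-mutant yeast.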
# [16] = at 5.0 µM (retest, dose inferred, filed as 0.5)
# [17] = at 50.0 µM (retest, dose inferred, filed as 5.0)
smiles,measurement,setting,value
COc1ccc2cc(C(C)C(=O)N3CCOC3=O)ccc2c1 (stereo not drawn),growth inhibition,[1]; at 1.2 µM,-9%
same,growth inhibition,[1]; at 3.7 µM,-16%
same,growth inhibition,[1]; at 11.0 µM,-7%
same,growth inhibition,[1]; at 33.0 µM,-8%
same,growth inhibition,[1]; at 100.0 µM,12%
same,growth inhibition,[2]; at 1.2 µM,-34%
same,growth inhibition,[2]; at 3.7 µM,-34%
same,growth inhibition,[2]; at 11.0 µM,-29%
same,growth inhibition,[2]; at 33.0 µM,-31%
same,growth inhibition,[2]; at 100.0 µM,-22%
same,growth inhibition,[3]; at 1.2 µM,5%
same,growth inhibition,[3]; at 3.7 µM,5%
same,growth inhibition,[3]; at 11.0 µM,7%
same,growth inhibition,[3]; at 33.0 µM,9%
same,growth inhibition,[3]; at 100.0 µM,22%
same,growth inhibition,[4]; at 1.2 µM,5%
same,growth inhibition,[4]; at 3.7 µM,6%
same,growth inhibition,[4]; at 11.0 µM,7%
same,growth inhibition,[4]; at 33.0 µM,21%
same,growth inhibition,[4]; at 100.0 µM,45%
same,growth inhibition,[5]; at 1.2 µM,21%
same,growth inhibition,[5]; at 3.7 µM,24%
same,growth inhibition,[5]; [16],-14%
same,growth inhibition,[5]; at 11.0 µM,15%
same,growth inhibition,[5]; at 33.0 µM,23%
same,growth inhibition,[5]; [17],27%
same,growth inhibition,[5]; at 50.0 µM,60.6%
same,growth inhibition,[5]; at 100.0 µM,50%
same,growth inhibition,[6]; at 1.2 µM,-21%
same,growth inhibition,[6]; at 3.7 µM,-28%
same,growth inhibition,[6]; [16],-11%
same,growth inhibition,[6]; at 11.0 µM,-27%
same,growth inhibition,[6]; at 33.0 µM,-19%
same,growth inhibition,[6]; [17],9%
same,growth inhibition,[6]; at 50.0 µM,23.9%
same,growth inhibition,[6]; at 100.0 µM,11%
same,growth inhibition,[7]; [16],7%
same,growth inhibition,[7]; [17],37%
same,growth inhibition,[7]; at 50.0 µM,57.1%
same,growth inhibition,[8]; at 1.2 µM,11%
same,growth inhibition,[8]; at 3.7 µM,5%
same,growth inhibition,[8]; at 11.0 µM,-3%
same,growth inhibition,[8]; at 33.0 µM,-6%
same,growth inhibition,[8]; at 100.0 µM,11%
same,growth inhibition,[9]; [16],16%
same,growth inhibition,[9]; [17],17%
same,growth inhibition,[9]; at 50.0 µM,24.7%
same,growth inhibition,[10]; at 1.2 µM,29%
same,growth inhibition,[10]; at 3.7 µM,25%
same,growth inhibition,[10]; [16],-15%
same,growth inhibition,[10]; at 11.0 µM,24%
same,growth inhibition,[10]; at 33.0 µM,21%
same,growth inhibition,[10]; [17],75% (active)
same,growth inhibition,[10]; at 50.0 µM,29.2%
same,growth inhibition,[10]; at 100.0 µM,40%
same,growth inhibition,[11]; at 1.2 µM,-41%
same,growth inhibition,[11]; at 3.7 µM,-41%
same,growth inhibition,[11]; at 11.0 µM,-34%
same,growth inhibition,[11]; at 33.0 µM,-28%
same,growth inhibition,[11]; at 100.0 µM,-7%
same,growth inhibition,[12]; at 1.2 µM,21%
same,growth inhibition,[12]; at 3.7 µM,10%
same,growth inhibition,[12]; at 11.0 µM,11%
same,growth inhibition,[12]; at 33.0 µM,21%
same,growth inhibition,[12]; at 100.0 µM,64%
same,growth inhibition,[13]; at 1.2 µM,-2%
same,growth inhibition,[13]; at 3.7 µM,-12%
same,growth inhibition,[13]; at 11.0 µM,-2%
same,growth inhibition,[13]; at 33.0 µM,3%
same,growth inhibition,[13]; at 100.0 µM,27%
same,growth inhibition,[14]; [16],-28%
same,growth inhibition,[14]; [17],78% (active)
same,growth inhibition,[14]; at 50.0 µM,44.1%
same,growth inhibition,[15]; at 1.2 µM,13%
same,growth inhibition,[15]; at 3.7 µM,10%
same,growth inhibition,[15]; at 11.0 µM,9%
same,growth inhibition,[15]; at 33.0 µM,4%
same,growth inhibition,[15]; at 100.0 µM,21%
